Experimental data from PubChem BioAssay (NCI).
About 83,000 compounds went through this panel and 20% of them were active in at least one assay; those are over-represented in the sample as a whole.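 For each line, cells grew in 96-well plates with the test compound present at a single concentration for 48 hours.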 Values without a mark were called inactive. Active and inactive are the calls of the source. The calls were made as follows: active = growth percent below 10; inactive = the rest.

Assays:
Assay in all cases: NCI-60 one-dose screen, 48 h (100 = growth as untreated, 0 = no growth, -100 = all killed)
Conditions in all cases: 10 µM unless noted
[1] = system: SR leukemia
[2] = system: RPMI-8226 leukemia
[3] = system: OVCAR-8 ovarian
[4] = system: OVCAR-5 ovarian
[5] = system: OVCAR-4 ovarian
[6] = system: SK-OV-3 ovarian
[7] = system: IGROV1 ovarian
[8] = system: OVCAR-3 ovarian
[9] = system: NCI/ADR-RES ovarian
[10] = system: HS 578T breast

| SMILES | growth [1] | growth [2] | growth [3] | growth [4] | growth [5] | growth [6] | growth [7] | growth [8] | growth [9] | growth [10] |
| --- | --- | --- | --- | --- | --- | --- | --- | --- | --- | --- |
| CC(=O)Nc1cccc(Nc2nccc(N[C@@H](C)c3ccccc3)n2)c1 | 2.48% (active) | 8.53% (active) | 9.3% (active) | 34.2% | 50.7% | 38.9% | 15.9% | 18% | 3.58% (active) |  |
| CNC(=O)c1cc(Oc2ccc3nc(NC(=O)Nc4cccc(OC(F)(F)F)c4)sc3c2)ccn1 | 37.3% | 51.7% | 6.11% (active) | 50.6% | 30.8% | -30.7% (active) | 28.4% | 46.2% | -2.64% (active) |  |
| C#CCOc1ccc(/C=N/Nc2nc(-c3cc4cc(Br)ccc4oc3=O)cs2)cc1OC | 80.2% | 68.2% | 65.7% | 73.9% | 47.8% |  | 83.1% | 87.3% | 63.8% | 86.8% |
| CC(=O)Nc1cccc(Nc2nc(NCc3ccccc3)c3ccccc3n2)c1 | -45.3% (active) | -38.3% (active) | -73.6% (active) | -98.4% (active) | -73.2% (active) | -96.2% (active) | -94.1% (active) | -79.3% (active) | -65% (active) |  |
| Cc1nc(Nc2ccccn2)sc1C(=O)CC(SCC(=O)Nc1ccc(Cl)cc1)c1ccccc1F (stereo not given) | 12.6% | 7.34% (active) | -35.8% (active) | -41.2% (active) | 42.5% | 8.74% (active) | 20.4% | -13.5% (active) | -18% (active) |  |
| COc1cc(CNC(=O)/C=C/c2ccc3c(c2)OCO3)ccc1OCc1cn(-c2ccc([N+](=O)[O-])cc2)nn1 | 69.3% | 74.2% | 90.5% | 97.7% | 75.7% | 99.3% | 107% | 108% | 86.7% |  |
| Cc1cccc(-c2nc(Nc3ccc(C)c(S(N)(=O)=O)c3)c3ccccc3n2)c1 | 9.02% (active) | 12.9% | 32.8% | 47.6% | 44.7% | 103% | 42.9% | 39.3% | 18.7% |  |
| Cc1cccc(-c2nc(Nc3cccc(S(N)(=O)=O)c3)c3ccccc3n2)c1 | 33% | 38.3% | 2.28% (active) | 77.2% | 52.3% | 102% | 66.1% | 73.4% | 22.8% |  |
| CCOc1ccc(-c2c(C#N)c(-c3ccc(Cl)cc3)nc3n[nH]c(-c4ccc(Cl)cc4)c23)cc1OC | 18.8% | 17.3% | 79.3% | 72.2% | 51.2% | 63.4% | 62.9% | 67.5% | 62% |  |
| Cn1cc(NC(=O)c2cc(NC(=O)c3ccc(/C=C/c4ccccc4)cc3)cn2C)cc1C(=O)NCCCN1CCOCC1 | -22.3% (active) | -47.7% (active) | 15.4% | 93.9% | 63% | 98.4% | 58.3% | 24.5% | 90.2% |  |
| C=Cn1cc(C(=O)O)c(=O)c2cc(F)c(N3CCN(c4nccc(-c5nccs5)n4)CC3)cc21 | -35.2% (active) | -24% (active) | 7.65% (active) | -25.6% (active) | 10.7% | -35.8% (active) | -30.3% (active) | -4.52% (active) | -39.5% (active) |  |
| CNC(=O)c1cccc(NC(=O)c2ccc3c(c2)nnn3/C(C#N)=C/c2ccccn2)c1 | -5.41% (active) | -23.6% (active) | 10% | 19.6% | 40.6% | 83.4% | -2.48% (active) | -69.2% (active) | 84.3% |  |
| N#Cc1c(-c2ccc(Br)cc2)nc2n[nH]c(-c3ccc(Br)cc3)c2c1-c1ccc(C(F)(F)F)cc1 | -11.6% (active) | 0.725% (active) | 40.4% | 47.7% | 11.8% | 21.8% | 6.15% (active) | 10.7% | 23.7% |  |
| COc1ccc(/C=C/c2nc3ccccc3n3c(-c4ccc(Cl)cc4)nnc23)cc1 | 60.1% | 81.4% | 92.7% | 102% | 81% | 98.4% | 66.8% | 99% | 94.4% |  |
| CC(C)c1ccc2c(N)c(C(=O)Nc3cccc(C(F)(F)F)c3)sc2n1 | 40.4% | 32.1% | 90.7% | 85% | 78.1% | 87.2% | 108% | 94.1% | 71.7% |  |
| C[C@H](Nc1nc(NCCc2ccccc2)nc2ccccc12)c1ccccc1 | -64.3% (active) | -37.5% (active) | -78.6% (active) | -92.2% (active) | -31.4% (active) | -88.9% (active) | -84.6% (active) | -70.1% (active) | -73.9% (active) |  |
| COc1cc(/C=C/C(=O)c2ccc(C)cc2)ccc1Oc1nc(Nc2ccc(F)cc2)nc(N(C)C)n1 | 3.88% (active) | -1.89% (active) |  | 79.1% | 39.4% | 79.4% | 57.8% | 52.4% | 38.1% | 41.7% |
| Nc1cccc(SCc2cc3ccccc3[nH]c2=O)c1 | 36.5% | 33.1% |  | 63.6% | 44.1% | 80% | 72.9% | 65.2% | 67.8% | 78.2% |
| COc1cc(C2CC(c3ccc(S(=O)(=O)NCCNc4nc(Nc5ccc(F)cc5)nc(N(C)C)n4)cc3)=Nc3c(N)nc(N)nc3N2)cc(OC)c1OC (stereo not given) | 36.1% | 24.8% |  | 98.4% | 85.6% | 110% | 81.7% | 93.6% | 95.6% | 76.5% |
| C=C1CC[C@@H]2[C@]3(C)COC(c4cn[nH]c4-c4ccc(F)cc4)O[C@@H]3CC[C@@]2(C)[C@@H]1C/C=C1/C(=O)OCC1O (stereo not given in full) | 9.73% (active) | 0.899% (active) |  | -42.2% (active) | 32.9% | 46.6% | -31.1% (active) | -68.6% (active) | -45.6% (active) | 44.8% |
| Cc1ccccc1[C@H]1C(C(=O)c2ccc(Cl)cc2)C2(N[C@@H]1c1ccccc1)C(=O)Nc1ccc(Br)cc12 (stereo not given in full) | -21.5% (active) | -10.5% (active) | 2.36% (active) |  | 14.6% | 33.4% | 13.4% | -30.7% (active) | -55.1% (active) |  |
| N=C1N=C(SCc2nc3ccccc3[nH]2)NC(=O)/C1=C/c1ccc(Cl)cc1 | 98.7% | 96.9% |  | 113% | 95.6% | 111% | 110% | 114% | 100% | 98.3% |
| NS(=O)(=O)c1ccc(N=Nc2c(O)n(CC(=O)Nc3ccccc3)c3ccccc23)cc1 | 18.5% | 42.7% | 11.3% |  | 57.3% | 25.2% | 38.9% | 20.8% | 64.3% | 52% |
| C=C1CCC2C3(C)COC(c4ccc(F)cc4)OC3CCC2(C)C1C/C=C1/C(=O)OCC1O (stereo not given) | 7.55% (active) | 6.7% (active) |  | -6.07% (active) | 0.389% (active) | 40.5% | -26.3% (active) | -82% (active) | -22.4% (active) | -5.65% (active) |
| CCOC(=O)c1ccc(Nc2nc(NN)nc(-c3ccc(OC)cc3)c2C#N)cc1 | 97.2% | 92% |  | 104% | 104% | 119% | 108% | 107% | 113% | 104% |
| O=C(CSc1nc2ccccc2c(=O)[nH]1)NCCN1CCCCC1 | 90.9% | 100% | 97.7% |  | 98.8% | 107% | 104% | 105% | 102% | 94.1% |
| CCCCCCCS(=O)(=O)N1CCCC(C(=O)Nc2nc3ccc(NC(=O)c4ccc(F)c(OC)c4F)cc3s2)C1 (stereo not given) | 60.6% | 41.3% |  | 65.1% | 29.8% | 57.4% | 60.3% | 40.2% | 46.8% | 25.2% |
| CCCSc1nc(Nc2ccc(S(N)(=O)=O)cc2)c(C#N)c(-c2ccc(Cl)cc2)n1 | 18.5% | 11.2% |  | 61.1% | 7.47% (active) | -32.6% (active) | 43% | 31.7% | 26.8% | 12.5% |
| COc1cc2oc(-c3cccc(C(=O)Nc4ccc(Cl)cc4)c3)cc(=O)c2c(OCC(=O)N[C@@H](Cc2ccccc2)C(=O)O)c1OC | 104% | 101% |  | 101% | 104% | 138% | 98% | 117% | 104% | 108% |
